Assay results as given in PubChem BioAssay (Tox21).
Values joined by “and” are separate entries in the source; they are usually repeats but may differ in a detail not shown here. Equal values may be shown once. Active and inactive are the calls of the source. A call without a number means that no potency is given here. Unless noted, calls come from the whole dose curve; as a rule, active = well fitted curve in the direction sought with a large enough effect in the repeat runs; inconclusive = weak or mixed curves; inactive = no such curve, though single readings can be large; an effect the other way counts as inactive or inconclusive.

What was measured:
[1] = qHTS assay to identify small molecule antagonists of the thyroid receptor (TR) signaling pathway - cell viability counter screen (AID 743064); note: nearly all actives have a fitted effect of over 50% in size; note: potency is the fitted concentration of half-maximal effect
Procedure, shortened: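 Fluorescence from CellTiter-Fluor, added after 23.5 h exposure at 37 °C, reported viability of GH3.TRE-Luc cells co-treated with compound and 1 nM T3. Measured in the same wells as the luciferase TR readout.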

[2] = qHTS assay to identify small molecule antagonists of the thyroid receptor (TR) signaling pathway (AID 743065); note: nearly all actives have a fitted effect of over 55% in size; note: potency is the fitted concentration of half-maximal effect
Procedure, shortened: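 GH3.TRE-Luc rat pituitary cells carrying two TR response elements driving luciferase were plated for 4 h, given compound plus 1 nM T3 (final), and incubated 23.5 h at 37 C. ONE-Glo luminescence measured reporter inhibition; CellTiter-Fluor fluorescence tracked cytotoxicity.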

[3] = tested on: thyroid hormone receptor (rat, GH3 cells); assay: qHTS assay to identify small molecule agonists of the thyroid receptor (TR) signaling pathway (AID 743066; calls by dose curve)
[4] = target: Estrogen receptor (Homo sapiens) (UniProt P03372); assay: qHTS assay to identify small molecule antagonists of the estrogen receptor alpha (ER-alpha) signaling pathway (AID 743069; active = well fitted curve in the direction sought with a large enough effect in the signal ratio in the repeat runs, not every such curve was filed as active; inconclusive = weak or mixed curves, or effect the other way; inactive = no such curve, though single readings can be large or run the other way; the % refers to the signal ratio)
Sequence of Estrogen receptor (Homo sapiens) (P03372 whole entry, looked up): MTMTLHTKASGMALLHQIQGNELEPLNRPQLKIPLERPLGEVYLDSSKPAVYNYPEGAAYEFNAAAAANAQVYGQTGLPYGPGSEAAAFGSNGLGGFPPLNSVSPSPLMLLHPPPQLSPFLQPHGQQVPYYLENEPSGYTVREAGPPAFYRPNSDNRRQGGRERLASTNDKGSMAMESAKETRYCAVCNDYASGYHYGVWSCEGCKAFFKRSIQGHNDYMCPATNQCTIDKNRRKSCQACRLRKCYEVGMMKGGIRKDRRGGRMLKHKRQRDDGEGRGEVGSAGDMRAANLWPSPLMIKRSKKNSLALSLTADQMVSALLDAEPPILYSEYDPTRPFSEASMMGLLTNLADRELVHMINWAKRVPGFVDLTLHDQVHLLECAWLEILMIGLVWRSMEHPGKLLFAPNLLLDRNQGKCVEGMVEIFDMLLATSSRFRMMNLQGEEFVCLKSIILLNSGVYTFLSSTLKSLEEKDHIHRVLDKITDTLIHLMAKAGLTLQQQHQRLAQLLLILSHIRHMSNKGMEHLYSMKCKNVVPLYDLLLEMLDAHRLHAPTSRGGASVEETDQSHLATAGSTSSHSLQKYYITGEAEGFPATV
Procedure, shortened: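 HEK293 cells stably carrying an ER-alpha-UAS-bla beta-lactamase reporter were pre-cultured overnight in 2% charcoal-stripped FBS medium. Test compounds in DMSO were added together with 17beta-estradiol for 18 hr at 37C. Read-out was fluorescence after 2 hr with LiveBLAzer B/G FRET substrate at room temperature.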

[5] = qHTS assay to identify small molecule antagonists of the estrogen receptor alpha (ER-alpha) signaling pathway - cell viability counter screen (AID 743074; calls by dose curve; note: nearly all actives have a fitted effect of over 45% in size)
[6] = target: Estrogen receptor (Homo sapiens) (UniProt P03372); assay: qHTS assay to identify small molecule agonists of the estrogen receptor alpha (ER-alpha) signaling pathway (AID 743075; calls by dose curve; note: potency is the fitted concentration of half-maximal effect)
[7] = target: Estrogen receptor (Homo sapiens) (UniProt P03372); assay: qHTS assay to identify small molecule agonists of the estrogen receptor alpha (ER-alpha) signaling pathway using the BG1 cell line (AID 743079); note: nearly all actives have a fitted effect of over 20% in size; note: potency is the fitted concentration of half-maximal effect
[8] = qHTS assay to identify small molecule antagonists of the estrogen receptor alpha (ER-alpha) signaling pathway using the BG1 cell line (AID 743080; calls by dose curve;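 note: BG1 cells stimulated with 17beta-estradiol alongside compound; series mostly up to about 70 µM; nearly all actives have a fitted effect of over 25% in size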)
Procedure, shortened: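 Readout is ONE-Glo luminescence, taken 30 min at room temperature after reagent addition, preceded by a CellTiter-Fluor viability read; BG1-Luc-4E2 cells had received compound and 17beta-estradiol for 21.5 h at 37 C.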

[9] = qHTS assay to identify small molecule antagonists of the estrogen receptor alpha (ER-alpha) signaling pathway using the BG1 cell line - cell viability counter screen (AID 743081);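 note: compound given together with 17beta-estradiol as the ER stimulus; nearly all actives have a fitted effect of over 45% in size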; note: potency is the fitted concentration of half-maximal effect
[10] = target: Aromatase (Homo sapiens) (UniProt P11511); assay: qHTS assay to identify aromatase inhibitors (AID 743083); note: series mostly up to about 70 µM; nearly all actives have a fitted effect of over 55% in size
Sequence of Aromatase (Homo sapiens) (P11511 whole entry, looked up): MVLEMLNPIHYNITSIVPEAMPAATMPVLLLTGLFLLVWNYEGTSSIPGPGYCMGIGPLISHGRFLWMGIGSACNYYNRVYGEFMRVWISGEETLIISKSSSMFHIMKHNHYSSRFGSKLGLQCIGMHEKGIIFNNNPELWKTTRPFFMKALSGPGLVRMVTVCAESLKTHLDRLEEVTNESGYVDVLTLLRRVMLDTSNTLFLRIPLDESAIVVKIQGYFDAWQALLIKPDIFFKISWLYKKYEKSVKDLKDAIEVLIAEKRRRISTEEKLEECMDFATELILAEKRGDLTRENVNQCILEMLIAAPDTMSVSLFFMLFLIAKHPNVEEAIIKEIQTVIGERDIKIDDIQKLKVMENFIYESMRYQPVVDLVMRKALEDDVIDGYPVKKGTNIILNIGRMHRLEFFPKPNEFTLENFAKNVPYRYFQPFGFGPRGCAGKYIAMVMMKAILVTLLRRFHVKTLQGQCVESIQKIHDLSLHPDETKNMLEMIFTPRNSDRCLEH

Structure (SMILES) | Potency [1] | Potency [2] | outcome [3] | Potency [4] | outcome [5] | Potency [6] | Potency [7] | Potency [8] | Potency [9] | Potency [10]
CC(=O)c1ccc(Cl)c(Cl)c1Cl | inactive | inactive | inactive | inactive | inactive | inactive | inactive | inactive | inactive | inactive
CCCCCCOC(=O)c1ccccc1 | inactive | inactive | inactive | inactive | inactive | inactive | inactive | inactive | inactive | inactive
CC(C)CC(C)(C)C | inactive | inactive | inactive | inactive | inactive | inactive | inactive | inactive | inactive | inactive
CNc1ccccc1 | inactive | inactive | inactive | inactive | inactive | inactive | inactive | inactive | inactive | inactive
Oc1ccc(Oc2ccccc2)cc1 | 41 µM (active) | 20.6 µM (active) | inactive | inactive | inactive | 0.0736 µM [inconclusive] (active) | 7.3 µM (active) |  | inactive | 
CCCCCCCCCCCC(=O)OCC | inactive | inactive | inactive | inactive | inactive | inactive | inactive |  | inactive | inactive
CCC1=C(C)CN(C(=O)NCCc2ccc(S(=O)(=O)NC(=O)NC3CCC(C)CC3)cc2)C1=O (stereo not given) | inactive | inactive | inactive | inactive | inactive | inactive | inactive |  | inactive | inactive
CC(CCl)OC(C)CCl (stereo not given) | inactive | inactive | inactive | inactive | inactive | inactive | inactive |  | inactive | 
CCc1cnc(C(=O)O)c(C(=O)O)c1 | inactive | inactive | inactive | inactive | inactive | inactive | inactive |  | inactive | inactive
CCCCCC1CCC(=O)O1 (stereo not given) | inactive | inactive | inactive | inactive | inactive | inactive | inactive | inactive | inactive | inactive
CCCCCCCCCCCCSCCOCCO | inactive | inactive | inactive | inactive | inactive | inactive | inactive | inactive | inactive | inactive
CC(COc1ccccc1)NC(C)C(O)c1ccc(O)cc1 (stereo not given) | inactive | inactive | inactive | inactive | inactive | inactive | inactive | inactive | inactive | inactive
O=C1c2ccccc2C(=O)C1c1ccc2cc(S(=O)(=O)O)cc(S(=O)(=O)O)c2n1 | 33.1 µM (active) | inactive | inactive | inactive | inactive | inactive | inactive | inactive | 52.5 µM (active) | inactive
O=C(O)c1cc(C(=O)O)c(C(=O)O)cc1C(=O)O | inactive | inactive | inactive | inactive | inactive | inactive | inactive | inactive | inactive | inactive
O=[N+]([O-])c1cccc(I)c1 | inactive | inactive | inactive | inactive | inactive | inactive | inactive | inactive | inactive | inactive
CCCC(=O)OCc1ccccc1 | inactive | inactive | inactive | inactive | inactive | inactive | inactive | inactive | inactive | inactive
CCCCOC(=O)CC#N | inactive | inactive | inactive | inactive | inactive | inactive | inactive | inactive | inactive | inactive
CC(C)=CCCC(C)C=O (stereo not given) | inactive | inactive | inactive | inactive | inactive | inactive | inactive | inactive | inactive | inactive
Cc1ccc(NC=O)c(C)c1 | inactive | inactive | inactive | inactive | inactive | inactive | inactive | inactive | inactive | inactive
CC(C)(C)c1ccc(CCC=O)cc1 | inactive | inactive | inactive | inactive | inactive | inactive | inactive |  | inactive | 
COc1ccc(C(=O)c2ccc(C)cc2)c(O)c1 | inactive | inactive | inactive | inactive | inactive | inactive | 13.3 µM (active) and 12.3 µM (active) |  | inactive | inactive
SCCOCCOCCS | inactive | inactive | inactive | inactive | inactive | inactive | inactive |  | inactive | inactive
CCCC(=O)OCCC(C)C | inactive | inactive | inactive | inactive | inactive | inactive | inactive | inactive | inactive | inactive
C/C(=C(\CCO)SS/C(CCO)=C(\C)N(C=O)Cc1cnc(C)nc1N)N(C=O)Cc1cnc(C)nc1N | inactive | inactive | inactive | inactive | inactive | inactive | inactive |  | inactive | inactive
O=C(O)c1ccccc1-n1cc(C(=O)O)c(=O)c2cc(Nc3c(F)cc(F)cc3Cl)c(Cl)cc21 | inactive | inactive | inactive | inactive | inactive | inactive | inactive | inactive | inactive | inactive
C=CC(=O)OCCCCCCCCCC | inactive | inactive | inactive | inactive | inactive | inactive | inactive | inactive | inactive | inactive
CCCC1CCOC(C)S1 (stereo not given) | inactive | inactive | inactive | inactive | inactive | inactive | inactive | inactive | inactive | inactive

Structure (SMILES) | Potency [1] | Potency [2] | outcome [3] | Potency [4] | outcome [5] | Potency [6] | Potency [7] | Potency [8] | Potency [9] | Potency [10]
OCCc1ccncc1 | inactive | inactive | inactive | inactive | inactive | inactive | inactive |  | inactive | 
NC(=O)c1ccccc1 | inactive | inactive | inactive | inactive | inactive | inactive | inactive | inactive | inactive | inactive
CC(C)NC(=O)c1ccccc1N | inactive | inactive | inactive | inactive | inactive | inactive | inactive | inactive | inactive | inactive
O=C1C=CCCC1 | inactive | inactive | inactive | inactive | inactive | inactive | inactive | inactive | inactive | inactive
CC(C)CCCCCOC(=O)CS | inactive | inactive | inactive | inactive | inactive | inactive | inactive | inactive | inactive | 
O=C1OC(=O)C2CC=CCC12 (stereo not given) | inactive | inactive | inactive | inactive | inactive | inactive | inactive | inactive | inactive | inactive
S=c1[nH][nH]c(=S)s1 | inactive | inactive | inactive | inactive | inactive | inactive | inactive | inactive | inactive | inactive
C=CCCC | inactive | inactive | inactive | inactive | inactive | inactive | inactive | inactive | inactive | inactive
Cc1c(N=C=O)cccc1N=C=O | inactive | inactive | inactive | inactive | inactive | inactive | inactive | inactive | inactive | inactive
CC(=O)Nc1cccc(N)c1 | inactive | inactive | inactive | inactive | inactive | inactive | inactive | inactive | inactive | inactive
CCC(C)C1N=C(C)C(C)S1 (stereo not given) | inactive | inactive | inactive |  | inactive |  |  |  | inactive | 
[O-][n+]1ccc(Cl)cc1 | inactive | inactive | inactive |  | inactive |  |  |  | inactive | 
O=C(O)c1ccncc1 | inactive | inactive | inactive |  | inactive |  |  |  | inactive | inactive
COc1ccc(C(=O)Nc2ccccc2)cc1[N+](=O)[O-] | inactive | inactive | inactive | inactive | inactive | inactive | 3.09 µM (active) |  | inactive | inactive
C=CC(C)CCC=C(C)C (stereo not given) | inactive | inactive | inactive |  | inactive |  |  |  | inactive | inactive
CC/C=C/CCO | inactive | inactive | inactive |  | inactive |  |  |  | inactive | 
Cc1c(Cl)cccc1[N+](=O)[O-] | inactive | inactive | inactive |  | inactive |  |  |  | inactive | inactive
CCOC(OCC)OCC | inactive | inactive | inactive | inactive | inactive | inactive | inactive |  | inactive | inactive
C=C[Si](OCC)(OCC)OCC | inactive | inactive | inactive |  | inactive |  |  |  | inactive | inactive
N#CCCCC(C#N)CCC#N (stereo not given) | inactive | inactive | inactive | inactive | inactive | inactive |  |  | inactive | inactive
O=C(Cl)c1ccc(F)c(Cl)c1 | inactive | inactive | inactive | inactive | inactive | inactive |  |  | inactive | inactive
O=C(O)CNc1ccccc1 | inactive | inactive | inactive |  | inactive |  |  |  | inactive | inactive
FC(F)(Cl)C(F)(Cl)Cl | inactive | inactive | inactive | inactive |  | inactive | inactive | inactive | inactive | inactive
O=Cc1ccc(Cl)c([N+](=O)[O-])c1 | inactive | inactive | inactive |  | inactive | inactive |  |  | inactive | 
CC(=O)c1cccnc1 | inactive | inactive | inactive | inactive | inactive | inactive | inactive |  | inactive | inactive
CCCCCCCCC(=O)OCC(C)OC(=O)CCCCCCCC (stereo not given) | inactive | inactive | inactive |  | inactive |  |  |  | inactive | inactive
C=C[Si]1(C)O[Si](C)(C=C)O[Si](C)(C=C)O[Si](C)(C=C)O1 (stereo not given) | inactive | inactive | inactive |  | inactive |  |  |  | inactive | inactive
